# In the supplement of paper PMC9446081:
# ± gives the standard deviation of the averaged measurements.
# What was measured:
# Assay in all cases: relative enzymatic activity vs untreated control (fraction); higher = less inhibition
# Settings in all cases: 100 µM; incubation time: 2 h at 37 C
# DNA gyrase = tested on: DNA gyrase
# Procedure: (§1)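 In vitro enzymatic inhibition assays (ProFoldin kits) for 12 purified essential E. coli enzymes or complexes, each treated with 218 active antibacterial compounds at 100 µM for 2 h at 37°C. Read-outs were fluorescence or absorbance (phosphate detection, dye binding), converted to activity via standard curves and expressed relative to untreated DMSO controls.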
# DNA helicase = DNA helicase (UniProt P0ACB1)
# Sequence of DNA helicase (P0ACB1 whole entry): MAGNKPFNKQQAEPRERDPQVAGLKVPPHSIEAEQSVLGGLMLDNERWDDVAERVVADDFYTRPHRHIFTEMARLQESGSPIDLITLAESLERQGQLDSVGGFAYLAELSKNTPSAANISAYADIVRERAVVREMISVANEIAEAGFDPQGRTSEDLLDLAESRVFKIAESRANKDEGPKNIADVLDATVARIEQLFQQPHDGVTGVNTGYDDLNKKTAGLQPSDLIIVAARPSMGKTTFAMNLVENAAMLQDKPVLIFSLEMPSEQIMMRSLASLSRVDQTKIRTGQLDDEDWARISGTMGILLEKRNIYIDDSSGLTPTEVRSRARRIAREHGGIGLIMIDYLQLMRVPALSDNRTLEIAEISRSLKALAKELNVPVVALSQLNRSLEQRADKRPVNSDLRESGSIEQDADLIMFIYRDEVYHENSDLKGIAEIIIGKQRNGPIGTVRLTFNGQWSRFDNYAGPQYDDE
# Procedure: as §1
# DNA ligase = DNA ligase (UniProt B1XA82)
# Sequence of DNA ligase (B1XA82 whole entry): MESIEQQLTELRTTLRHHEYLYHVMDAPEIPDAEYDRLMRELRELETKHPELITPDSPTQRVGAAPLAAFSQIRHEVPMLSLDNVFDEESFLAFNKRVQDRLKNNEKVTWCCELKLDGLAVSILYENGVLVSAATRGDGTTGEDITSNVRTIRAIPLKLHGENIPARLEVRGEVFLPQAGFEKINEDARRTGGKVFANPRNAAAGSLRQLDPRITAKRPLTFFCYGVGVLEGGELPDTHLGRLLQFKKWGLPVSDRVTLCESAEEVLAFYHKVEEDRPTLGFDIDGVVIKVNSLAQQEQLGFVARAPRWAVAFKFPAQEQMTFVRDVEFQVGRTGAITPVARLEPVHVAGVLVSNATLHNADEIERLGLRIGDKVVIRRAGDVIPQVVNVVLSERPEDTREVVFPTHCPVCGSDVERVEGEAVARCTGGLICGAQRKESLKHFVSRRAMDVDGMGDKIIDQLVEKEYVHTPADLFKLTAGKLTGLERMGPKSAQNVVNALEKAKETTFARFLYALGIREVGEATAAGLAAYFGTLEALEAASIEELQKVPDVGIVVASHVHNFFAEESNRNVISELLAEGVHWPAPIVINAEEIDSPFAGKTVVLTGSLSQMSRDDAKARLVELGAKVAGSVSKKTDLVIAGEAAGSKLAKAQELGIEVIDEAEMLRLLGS
# Procedure: as §1
# DNA polymerase = DNA polymerase (UniProt P10443)
# Sequence of DNA polymerase (P10443 whole entry): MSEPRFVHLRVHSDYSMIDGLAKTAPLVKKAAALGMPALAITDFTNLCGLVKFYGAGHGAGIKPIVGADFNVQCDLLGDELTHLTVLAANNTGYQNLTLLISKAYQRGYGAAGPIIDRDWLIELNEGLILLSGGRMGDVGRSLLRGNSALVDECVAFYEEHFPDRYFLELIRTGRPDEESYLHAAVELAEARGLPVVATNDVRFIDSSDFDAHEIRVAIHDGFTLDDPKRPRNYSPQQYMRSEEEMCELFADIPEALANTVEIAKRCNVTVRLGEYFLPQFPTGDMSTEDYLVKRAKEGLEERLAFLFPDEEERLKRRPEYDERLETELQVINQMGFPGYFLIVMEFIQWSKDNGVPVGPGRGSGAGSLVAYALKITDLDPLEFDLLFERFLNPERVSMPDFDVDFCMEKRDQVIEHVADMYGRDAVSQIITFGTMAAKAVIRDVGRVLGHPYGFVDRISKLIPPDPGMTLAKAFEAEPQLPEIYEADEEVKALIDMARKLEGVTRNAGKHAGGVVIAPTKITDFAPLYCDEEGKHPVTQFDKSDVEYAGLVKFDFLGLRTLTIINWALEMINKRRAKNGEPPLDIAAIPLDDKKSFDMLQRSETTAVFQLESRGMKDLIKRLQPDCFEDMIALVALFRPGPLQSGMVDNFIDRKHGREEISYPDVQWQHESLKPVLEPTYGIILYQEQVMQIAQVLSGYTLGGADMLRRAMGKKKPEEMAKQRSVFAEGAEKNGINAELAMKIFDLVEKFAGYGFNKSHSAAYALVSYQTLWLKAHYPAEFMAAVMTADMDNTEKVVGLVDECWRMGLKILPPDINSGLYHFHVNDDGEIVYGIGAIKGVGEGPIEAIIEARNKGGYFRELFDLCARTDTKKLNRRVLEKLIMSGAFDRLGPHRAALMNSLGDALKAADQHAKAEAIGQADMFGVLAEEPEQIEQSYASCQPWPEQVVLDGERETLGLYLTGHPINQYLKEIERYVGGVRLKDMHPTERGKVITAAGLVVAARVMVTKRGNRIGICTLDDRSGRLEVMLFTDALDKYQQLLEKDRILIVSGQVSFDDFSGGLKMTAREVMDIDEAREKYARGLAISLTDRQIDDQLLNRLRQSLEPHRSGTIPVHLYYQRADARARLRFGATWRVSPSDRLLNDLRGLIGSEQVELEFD
# Procedure: as §1
# DNA primase = DNA primase (UniProt P0ABS7)
# Sequence of DNA primase (P0ABS7 whole entry): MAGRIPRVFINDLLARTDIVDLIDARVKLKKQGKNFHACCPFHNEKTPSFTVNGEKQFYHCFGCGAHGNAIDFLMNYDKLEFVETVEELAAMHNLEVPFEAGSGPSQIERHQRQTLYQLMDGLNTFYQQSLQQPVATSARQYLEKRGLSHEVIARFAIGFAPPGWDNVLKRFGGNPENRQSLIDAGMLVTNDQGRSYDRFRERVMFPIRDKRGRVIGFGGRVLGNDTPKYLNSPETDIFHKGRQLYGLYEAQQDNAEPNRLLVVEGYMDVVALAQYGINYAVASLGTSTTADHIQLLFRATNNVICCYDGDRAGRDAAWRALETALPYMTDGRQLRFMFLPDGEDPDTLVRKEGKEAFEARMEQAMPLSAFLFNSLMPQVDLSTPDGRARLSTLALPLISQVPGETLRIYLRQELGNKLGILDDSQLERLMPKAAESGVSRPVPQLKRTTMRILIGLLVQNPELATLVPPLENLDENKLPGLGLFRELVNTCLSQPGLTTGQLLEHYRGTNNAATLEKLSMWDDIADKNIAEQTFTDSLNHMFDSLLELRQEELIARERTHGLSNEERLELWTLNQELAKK
# Procedure: as §1
# GlmU = GlmU (UniProt A7ZTU1)
# Sequence of GlmU (A7ZTU1 whole entry, looked up): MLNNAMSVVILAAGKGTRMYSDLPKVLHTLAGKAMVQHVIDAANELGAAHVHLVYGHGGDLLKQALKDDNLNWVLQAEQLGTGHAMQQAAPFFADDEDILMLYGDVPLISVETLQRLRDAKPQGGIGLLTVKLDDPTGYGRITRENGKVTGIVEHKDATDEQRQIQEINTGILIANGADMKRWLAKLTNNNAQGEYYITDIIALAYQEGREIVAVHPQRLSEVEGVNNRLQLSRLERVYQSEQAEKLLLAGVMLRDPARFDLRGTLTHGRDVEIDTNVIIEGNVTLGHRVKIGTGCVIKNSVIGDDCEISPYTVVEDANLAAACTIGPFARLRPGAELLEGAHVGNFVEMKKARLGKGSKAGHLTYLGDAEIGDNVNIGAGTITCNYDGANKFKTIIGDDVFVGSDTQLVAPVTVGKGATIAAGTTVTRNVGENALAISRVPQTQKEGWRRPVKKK
# Procedure: as §1
# Guanlyate kinase = Guanlyate kinase (UniProt Q0TBG1)
# Sequence of Guanlyate kinase (Q0TBG1 whole entry): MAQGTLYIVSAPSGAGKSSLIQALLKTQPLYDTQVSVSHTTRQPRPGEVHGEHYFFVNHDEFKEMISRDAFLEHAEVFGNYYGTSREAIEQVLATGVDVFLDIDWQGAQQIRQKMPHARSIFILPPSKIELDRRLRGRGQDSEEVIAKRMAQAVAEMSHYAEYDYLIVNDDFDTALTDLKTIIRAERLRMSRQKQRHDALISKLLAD
# Procedure: as §1
# MurA = MurA (UniProt Q3YX52)
# Sequence of MurA (Q3YX52 whole entry): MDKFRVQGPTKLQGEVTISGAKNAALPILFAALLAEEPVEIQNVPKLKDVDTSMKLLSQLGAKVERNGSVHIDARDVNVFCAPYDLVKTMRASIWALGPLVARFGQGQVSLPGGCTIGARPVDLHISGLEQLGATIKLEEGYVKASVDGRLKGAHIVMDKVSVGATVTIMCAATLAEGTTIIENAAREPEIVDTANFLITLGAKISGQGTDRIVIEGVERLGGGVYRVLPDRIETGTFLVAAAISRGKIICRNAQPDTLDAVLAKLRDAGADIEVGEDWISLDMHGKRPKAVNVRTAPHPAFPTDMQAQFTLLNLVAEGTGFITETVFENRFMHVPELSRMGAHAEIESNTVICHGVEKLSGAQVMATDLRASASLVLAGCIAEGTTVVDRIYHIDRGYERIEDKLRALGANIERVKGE
# Procedure: as §1
# MurD = biological target: T1, MurD (UniProt P14900)
# T1 sequence (whole entry): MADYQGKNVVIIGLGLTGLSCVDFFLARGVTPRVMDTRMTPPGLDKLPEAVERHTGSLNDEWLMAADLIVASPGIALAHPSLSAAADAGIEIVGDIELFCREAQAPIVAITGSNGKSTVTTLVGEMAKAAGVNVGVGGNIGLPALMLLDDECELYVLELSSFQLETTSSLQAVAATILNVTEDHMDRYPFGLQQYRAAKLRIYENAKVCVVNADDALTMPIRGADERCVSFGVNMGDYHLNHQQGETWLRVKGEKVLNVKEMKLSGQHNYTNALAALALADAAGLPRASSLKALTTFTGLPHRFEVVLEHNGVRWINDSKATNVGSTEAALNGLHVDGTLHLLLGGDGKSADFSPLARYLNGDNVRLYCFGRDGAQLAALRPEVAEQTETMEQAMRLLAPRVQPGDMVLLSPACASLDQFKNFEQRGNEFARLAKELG
# Procedure: as §1
# MurF = biological target: T2, MurF (UniProt P11880)
# T2 sequence (whole entry): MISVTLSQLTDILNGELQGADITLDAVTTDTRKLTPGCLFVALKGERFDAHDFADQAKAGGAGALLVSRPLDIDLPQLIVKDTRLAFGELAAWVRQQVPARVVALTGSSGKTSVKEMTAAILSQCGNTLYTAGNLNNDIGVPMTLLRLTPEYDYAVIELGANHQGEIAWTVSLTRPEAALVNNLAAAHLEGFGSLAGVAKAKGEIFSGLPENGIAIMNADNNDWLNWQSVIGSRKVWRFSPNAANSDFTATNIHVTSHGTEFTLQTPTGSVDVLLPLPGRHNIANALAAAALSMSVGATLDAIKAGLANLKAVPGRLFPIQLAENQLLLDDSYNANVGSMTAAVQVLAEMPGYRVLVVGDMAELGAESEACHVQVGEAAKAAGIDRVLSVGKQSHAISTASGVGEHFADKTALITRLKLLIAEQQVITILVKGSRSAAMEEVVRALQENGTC
# Procedure: as §1
# RNA polymerase = tested on: RNA polymerase
# Procedure: as §1
Structure (SMILES),relative enzymatic activity (DNA gyrase),relative enzymatic activity (DNA helicase),relative enzymatic activity (DNA ligase),relative enzymatic activity (DNA polymerase),relative enzymatic activity (DNA primase),relative enzymatic activity (GlmU),relative enzymatic activity (Guanlyate kinase),relative enzymatic activity (MurA),relative enzymatic activity (MurD),relative enzymatic activity (MurF),relative enzymatic activity (RNA polymerase)
Cc1cc(=O)c(C(=O)N[C@@H](C(=O)N[C@@H]2C(=O)N3C(C(=O)O)=C(CSc4nnnn4C)CS[C@H]23)c2ccc(O)cc2)c[nH]1,0.759 ± 0.035,0.278 ± 0.28,0.862 ± 0.016,1.08 ± 0.15,0.766 ± 0.023,0.919 ± 0.03,0.946 ± 0.015,0.116 ± 0.018,0.634 ± 0.44,0.92 ± 0.2,0.505 ± 0.5
Nc1nc(/C(=N/O)C(=O)N[C@@H]2C(=O)N3C(C(=O)O)=C(/C=C4\CCN([C@@H]5CCNC5)C4=O)CS[C@H]23)ns1,0.279 ± 0.18,0.389 ± 0.35,0.901 ± 0.11,1.08 ± 0.3,0.816 ± 0.035,0.83 ± 0.021,0.881 ± 0.12,0.0852 ± 0.03,0.57 ± 0.38,1.1 ± 0.069,0.561 ± 0.045
COC1(NC(=O)CSCC#N)C(=O)N2C(C(=O)[O-])=C(CSc3nnnn3C)CSC21.[Na+] (stereo not given),0.762 ± 0.27,0.259 ± 0.32,1.42 ± 0.28,1.16 ± 0.3,0.669 ± 0.18,1.12 ± 0.035,0.746 ± 0.076,0.167 ± 0.022,0.706 ± 0.47,1.01 ± 0.2,0.839 ± 0.031
C=CC1=C(C(=O)O)N2C(=O)[C@@H](NC(=O)/C(=N/O)c3csc(N)n3)[C@H]2SC1,0.0537 ± 0.076,0.371 ± 0.1,0.963 ± 0.1,1.16 ± 0.24,0.769 ± 0.027,1.004 ± 0.0086,0.947 ± 0.08,0.119 ± 0.015,0.599 ± 0.41,0.943 ± 0.22,0.785 ± 0.086
CCn1cc(C(=O)O)c(=O)c2cnc(N3CCNCC3)nc21,0.262 ± 0.12,0.533 ± 0.057,0.92 ± 0.084,1.16 ± 0.2,0.876 ± 0.015,0.94 ± 0.024,0.891 ± 0.16,0.865 ± 0.047,0.583 ± 0.38,1.136 ± 0.011,0.83 ± 0.027
Cc1cc(C(C)(C)CC(C)(C)C)ccc1OCCOCC[N+](C)(C)Cc1ccccc1.[Cl-],0.0681 ± 0.096,0.0148 ± 0.0016,1.09 ± 0.19,0.247 ± 0.011,0.55 ± 0.034,0.409 ± 0.4,0.428 ± 0.034,0.0365 ± 0.0028,0.0983 ± 0.021,0.477 ± 0.33,0.664 ± 0.036
CC(NCCCc1cccc(C(F)(F)F)c1)c1cccc2ccccc12.Cl (stereo not given),1.09 ± 0.12,0.434 ± 0.07,1.1 ± 0.31,1.18 ± 0.25,0.676 ± 0.16,1.08 ± 0.17,1.01 ± 0.032,0.749 ± 0.32,0.58 ± 0.37,0.953 ± 0.19,0.817 ± 0.077
COc1ccc2c(c1OC)C(=O)OC2C1c2c(cc3c(c2OC)OCO3)CCN1C.Cl (stereo not given),0.0862 ± 0.019,0.249 ± 0.016,1.11 ± 0.17,1.36 ± 0.47,0.947 ± 0.42,1.123 ± 0.0013,1.12 ± 0.066,0.417 ± 0.096,0.684 ± 0.53,0.967 ± 0.19,0.914 ± 0.045
CN(C)C1C(O)=C(C(N)=O)C(=O)C2(O)C(O)=C3C(=O)c4c(O)cccc4C(C)(O)C3CC12.Cl (stereo not given),0.904 ± 0.27,0.696 ± 0.28,1.03 ± 0.033,1.37 ± 0.52,0.711 ± 0.17,0.9683 ± 0.0011,1.05 ± 0.046,0.712 ± 0.038,0.627 ± 0.43,0.964 ± 0.2,0.857 ± 0.014
CC1CCC2(C)C(C=O)=CCCC2C1(C)CC1OC(O)C(=O)C12CO2 (stereo not given),0.075 ± 0.11,0.688 ± 0.45,1.12 ± 0.035,1.15 ± 0.2,0.89 ± 0.017,1.008 ± 0.0078,0.956 ± 0.024,0.662 ± 0.12,0.612 ± 0.41,0.577 ± 0.81,1.06 ± 0.13
CCn1cc(C(=O)O)c(=O)c2cc(F)c(N3CCNC(C)C3)c(F)c21.Cl (stereo not given),0.0253 ± 0.036,0.786 ± 0.38,1.442 ± 0.0066,1.29 ± 0.3,0.712 ± 0.2,1.09 ± 0.16,1 ± 0.097,0.728 ± 0.031,0.577 ± 0.38,0.554 ± 0.78,1.16 ± 0.36
CC1CCc2cc(F)cc3c(=O)c(C(=O)O)cn1c23 (stereo not given),0.0609 ± 0.086,0.593 ± 0.15,0.937 ± 0.35,1.41 ± 0.53,0.655 ± 0.13,0.9984 ± 0.0089,1.03 ± 0.1,0.715 ± 0.16,0.568 ± 0.39,0.97 ± 0.2,1.04 ± 0.22
CC[C@@H](C)CCCCC(=O)N[C@@H](CCN)C(=O)N[C@H](C(=O)N[C@@H](CCN)C(=O)N[C@H]1CCNC(=O)[C@H]([C@@H](C)O)NC(=O)[C@H](CCN)NC(=O)[C@H](CCN)NC(=O)[C@H](CC(C)C)NC(=O)[C@@H](Cc2ccccc2)NC(=O)[C@@H](CCN)NC1=O)[C@@H](C)O,1.66 ± 0.37,0.0939 ± 0.022,0.701 ± 0.47,0.34 ± 0.059,0.616 ± 0.13,1.11 ± 0.016,0.449 ± 0.055,0.646 ± 0.21,0.674 ± 0.44,0.991 ± 0.22,0.46 ± 0.03
CC(N)O.Cc1cc(CC(C)CC(C)(C)C)n(O)c(=O)c1 (stereo not given),0.964 ± 0.11,0.621 ± 0.26,1.17 ± 0.13,1.16 ± 0.23,0.719 ± 0.22,1.095 ± 0.0024,0.963 ± 0.12,0.844 ± 0.05,0.636 ± 0.43,0.592 ± 0.82,0.884 ± 0.076
CC1CN(c2c(F)c(F)c3c(=O)c(C(=O)O)cn(C4CC4)c3c2F)CC(C)N1 (stereo not given),0.063 ± 0.089,0.599 ± 0.21,1.09 ± 0.085,0.509 ± 0.72,0.8561 ± 0.0075,0.97 ± 0.066,0.949 ± 0.073,0.676 ± 0.015,0.597 ± 0.41,1.09 ± 0.014,0.847 ± 0.13
